This is an account of results in PubChem BioAssay AID1240 (Sanford-Burnham Center for Chemical Genomics, 2008).

The campaign covered roughly 50,000 compounds. About 800 (1.6%) showed an effect of 50% or more. The sample holds strong results, similar compounds and a random draw of the others, so the mix is not that of the screen.

For this experiment, the target named is Bcl-2-like protein 10 (Homo sapiens) (UniProt Q9HD36). Put plainly: Phenotype converters, Bcl-B/TR3 peptide binding displacement, primary biochemical FP (AID 1240).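 Also: 0% = Bcl-B with tracer peptide and DMSO and 100% = tracer peptide lacking Bcl-B.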 To be noted: GST-Bcl-B / FITC-TR3 peptide fluorescence polarization; stronger effect = higher value; compound at 3.75 mg/L. For orientation: Polarisation of emitted light reports the rotation of a fluorescent probe.
Bcl-2-like protein 10 (Homo sapiens), sequence (Q9HD36 whole entry, looked up): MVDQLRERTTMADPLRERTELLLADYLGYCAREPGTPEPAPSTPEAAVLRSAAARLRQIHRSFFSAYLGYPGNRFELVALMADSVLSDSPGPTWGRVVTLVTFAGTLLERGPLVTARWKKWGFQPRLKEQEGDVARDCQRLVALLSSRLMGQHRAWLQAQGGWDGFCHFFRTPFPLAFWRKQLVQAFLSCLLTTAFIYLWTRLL
Regarding `O=C(O)CCCCCN1C(=O)C(O)=C(C(=O)/C=C/c2ccccc2)C1c1ccccc1` (stereo not given), the displacement is 4.7%.
For `N/C(=N\OC(=O)c1ccc(Cl)c([N+](=O)[O-])c1)c1ccccc1Cl`, the displacement is 1.1%.
`CCOc1ccc2nc(NC(=O)C(c3ccccc3)c3ccccc3)sc2c1`: the displacement was 66.7%.
On to `COc1cc(/C=C2/SC(=S)N(C)C2=O)cc(Br)c1OCCOc1ccccc1C`, for which the displacement was found to be -2%.
For the compound `COc1ccccc1NC(=O)CSc1nc2ccc(N3C(=O)c4ccccc4C3=O)cc2s1`, the displacement is 84.2%.
Next, `CCN(CC)c1ccc(/C=C(\C#N)C(=O)Nc2ccc(OC)cc2)c(OC)c1`: -6.6%.
`Nc1ccc2nn(-c3ccc([N+](=O)[O-])cc3)nc2c1`: the displacement is -8.4%.
With `COc1cc(/C=C2\SC(N)=NC2=O)cc(OC)c1`, the displacement came to -9.9%.
On to `Cc1cccc(N2C(=O)c3cccc4c(N5CCOCC5)ccc(c34)C2=O)c1`, for which the displacement amounted to 154%.
Consider `Cn1c(CNc2ccccc2)nc2ccccc21`, for which the displacement was -1.3%.
Consider `Cc1cc(/C=C2/SC(=S)NC2=O)c(C)n1-c1ccccc1`, for which the displacement amounted to -39.7%.
For `COc1ccc(/C=C2\C(=O)NC(=O)N(c3cccc(Br)c3)C2=O)c(C)c1`, the displacement is -5.7%.
For the compound `O=C1C2ON(c3ccccc3)C(c3ccccc3)C2C(=O)N1Cc1ccccc1` (stereo not given), the displacement was 5.9%.
Turning to `CCOc1ccc(C(=O)Nc2cc(OC)ccc2OC)cc1Br`, the displacement came out at -9%.
With `Cc1onc(-c2ccccc2Cl)c1C(=O)Nc1sc(C)c(C)c1C#N`, the displacement worked out at 13.6%.
On to `O=C(O)CCCN1C(=O)/C(=C\c2ccc(-c3ccc(Br)cc3)o2)SC1=S`, for which the displacement is -65.6%.
Regarding `NC(=O)SCC(=O)Nc1ccccc1O`, the displacement was 4.9%.
With `COc1ccc(/C=C2\SC(=S)N(CC(=O)Nc3ncc(Cc4cccc([N+](=O)[O-])c4)s3)C2=O)cc1OC`, the displacement was found to be 9.7%.
As for `COc1ccccc1NC(=O)CSc1ncn[nH]1`, the displacement came out at 2.5%.
As to `Cc1cc(/C=C2\C(=O)NC(=O)N(C)C2=O)c(C)n1-c1ccc(N(C)C)cc1`, the displacement came to 124%.
For `CC1CN(C(=O)c2ccccc2C(=O)c2ncc[nH]2)CC(C)O1` (stereo not given), the displacement came to -0.9%.
On to `C/C(=N\N=C1\NC(=O)C(CC(=O)Nc2ccccc2C(F)(F)F)S1)c1ccco1` (stereo not given), for which the displacement was -7.9%.
Next, `CC(C)CCn1c(=O)[nH]c2ccccc21`: 10.2%; `CCCC1=NN2C(=N)/C(=C/c3ccc(-c4ccc(Cl)cc4Cl)o3)C(=O)N=C2S1`: 74.7%.
Consider `CC(C)=N/N=C1/NC(=O)C(CC(=O)Nc2ccc(C)cc2C)S1` (stereo not given), for which the displacement turned out to be -0.5%.
Take `O=C(N/N=C/c1cccnc1)c1ccco1`: the displacement was 18.4%.
Regarding `CC1=C(C(=O)OC(C)C)C(c2ccccc2)N2C(=O)CCSC2=N1` (stereo not given), the displacement was found to be 61.6%.
Take `Cc1ccc(/C=N/NS(=O)(=O)c2ccc(C)cc2)cc1`: the displacement was 8%.
`Cc1c(NC(=O)/C=C/c2cn(-c3ccccc3)nc2-c2ccc(F)cc2)c(=O)n(-c2ccccc2)n1C`: the displacement worked out at 12.2%.
Next, `Cc1ccc(S(=O)(=O)Nc2ccccc2C(O)C[N+](=O)[O-])cc1` (stereo not given): -4.2%.
